Drawing on PubChem BioAssay (NCI), this text covers growth for 8 compounds.

Test systems include HCT-15 colon; HT29 colon; SNB-75 CNS; SNB-19 CNS; U251 CNS; PC-3 prostate; SK-MEL-5 melanoma; UACC-62 melanoma; LOX IMVI melanoma; SK-MEL-28 melanoma; SK-MEL-2 melanoma; EKVX NSCLC; SN12C renal; UO-31 renal; TK-10 renal; ACHN renal; CAKI-1 renal; A498 renal; CCRF-CEM leukemia; MOLT-4 leukemia.
Experiment in all cases: NCI-60 one-dose screen, 48 h (100 = growth as untreated, 0 = no growth, -100 = all killed)
Holding throughout (details): 10 µM unless noted

About 83,000 compounds went through this panel and 20% of them were active in at least one assay; those are over-represented in the sample as a whole.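 Percent growth is the endpoint: 0 to 100 indicates growth inhibition (40 means 60% inhibition), 0 means no net growth, and negative values indicate cell death.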 Values without a mark were called inactive. Active and inactive are the calls of the source. Rule for the calls: active = growth percent below 10; inactive = the rest.

As for `CC(O)c1ncc(/C=C2\SC(=S)N(Cc3ccccc3)C2=O)s1` (stereo not given), the growth is 97.4% in the test on HCT-15 colon; 59.4% with HT29 colon; 102% in the test on SNB-75 CNS; 106% in the test with SNB-19 CNS; 87.9% in the test with U251 CNS; 97.3% with PC-3 prostate. Also, the growth in the test on SK-MEL-5 melanoma was 93.7%; with UACC-62 melanoma, 99.4%; with LOX IMVI melanoma it was 92.7%; in the test with SK-MEL-28 melanoma it was 92.2%; in the test with SK-MEL-2 melanoma, 91%; in the test on EKVX NSCLC, 101%. In addition, the growth with SN12C renal was 110%; in the test on UO-31 renal, 85.8%; with TK-10 renal, 33.7%; with ACHN renal, 95.6%; in the test on CAKI-1 renal it was 93.4%; in the test on A498 renal, 100%. Besides, the results for the growth in the test on CCRF-CEM leukemia and in the test on MOLT-4 leukemia were 98.6% and 108%, respectively.
For `COc1cccc(C(=O)OCC(O)C(=O)NC23CC4CC(CC(C4)C2)C3)c1` (stereo not given), the growth in the test with HCT-15 colon was 96.9%; with HT29 colon, 101%; with SNB-75 CNS, 95.2%; with SNB-19 CNS, 97.2%; in the test with U251 CNS, 94.1%; in the test with PC-3 prostate, 93.3%. Also, the growth in the test on SK-MEL-5 melanoma was 99.2%; in the test on UACC-62 melanoma, 93.4%; in the test with LOX IMVI melanoma, 95.4%; in the test on SK-MEL-28 melanoma, 104%; in the test with SK-MEL-2 melanoma, 101%; in the test with EKVX NSCLC, 97.4%. In addition, the growth is 95.5% in the test with SN12C renal; 87.1% in the test with UO-31 renal; 96.4% with TK-10 renal; 97.2% in the test on ACHN renal; 99.8% in the test on CAKI-1 renal; 96.9% in the test with A498 renal. The growth in the test on CCRF-CEM leukemia is 86.3%; in the test on MOLT-4 leukemia, 95.4%.
As to `C/C(=N\O)C(=O)NCCCCCC(=O)Nc1ccccc1`, the growth in the test on HCT-15 colon was 101%; in the test with HT29 colon it was 104%; with SNB-75 CNS, 88.2%; with SNB-19 CNS it was 99.3%; in the test with U251 CNS it was 98.6%; in the test on PC-3 prostate, 104%. The growth is 91.7% in the test with SK-MEL-5 melanoma; 94.3% with UACC-62 melanoma; 89.7% with LOX IMVI melanoma; 114% with SK-MEL-28 melanoma; 110% in the test on SK-MEL-2 melanoma; 98.2% in the test with EKVX NSCLC. The growth with SN12C renal was 98.5%; in the test on UO-31 renal, 90.3%; in the test on TK-10 renal it was 89.6%; with ACHN renal, 109%; in the test on CAKI-1 renal, 91.9%; with A498 renal it was 90.2%. The growth in the test with CCRF-CEM leukemia and in the test on MOLT-4 leukemia was 101% throughout.
As to `CC1(C)O[C@H]2OC3CCC(=O)CC3(O)[C@H]2O1` (stereo not given in full), the growth is 111% in the test on HCT-15 colon; 98.6% in the test with HT29 colon; 95.1% with SNB-75 CNS; 107% with SNB-19 CNS; 96.5% in the test with U251 CNS; 82% in the test with PC-3 prostate. The growth in the test with SK-MEL-5 melanoma was 98.8%; in the test with UACC-62 melanoma it was 107%; with LOX IMVI melanoma, 96.7%; in the test with SK-MEL-28 melanoma it was 120%; in the test with SK-MEL-2 melanoma, 102%; in the test with EKVX NSCLC, 112%. Besides, the growth in the test with SN12C renal is 103%; in the test with UO-31 renal, 79.5%; in the test on TK-10 renal it was 97.7%; with ACHN renal, 110%; with CAKI-1 renal, 101%; with A498 renal it was 95.1%. Besides, the growth in the test with CCRF-CEM leukemia was 106%; in the test on MOLT-4 leukemia, 112%.
For the compound `O=[N+]([O-])/C(=C\c1ccco1)c1ccccc1Cl`, the growth is 67.7% in the test on HCT-15 colon; 69.7% in the test with HT29 colon; 64.8% with SNB-75 CNS; 79.7% in the test with SNB-19 CNS; 72.6% in the test on U251 CNS; 45.8% in the test on PC-3 prostate. For the same compound, the growth in the test on SK-MEL-5 melanoma is 76.7%; in the test with UACC-62 melanoma, 33.8%; with LOX IMVI melanoma it was 64.2%; with SK-MEL-28 melanoma it was 60.3%; in the test with SK-MEL-2 melanoma, 60.6%; in the test on EKVX NSCLC, 83.1%. Besides, the growth was 78.4% in the test on SN12C renal; 66.6% with UO-31 renal; 82.8% with TK-10 renal; 81.1% with ACHN renal; 67% with CAKI-1 renal; 41.9% in the test with A498 renal. The growth is 60.5% in the test with CCRF-CEM leukemia and 74.1% in the test with MOLT-4 leukemia.
`COc1ccc(Nc2ncc(C(N)=O)c(NCCCNC(=O)C3CCC3)n2)cc1`: the growth in the test with HCT-15 colon was 82.1%; in the test on HT29 colon it was 70.7%; in the test on SNB-75 CNS, 49.7%; with SNB-19 CNS, 75.5%; with U251 CNS, 56.3%; in the test with PC-3 prostate it was 62.8%. In addition, the growth is 88.3% with SK-MEL-5 melanoma; 77.8% with UACC-62 melanoma; 73.1% in the test on LOX IMVI melanoma; 94.2% in the test with SK-MEL-28 melanoma; 51.8% in the test with SK-MEL-2 melanoma; 96.2% in the test on EKVX NSCLC. Besides, the growth with SN12C renal was 30.9%; with UO-31 renal, 2.37% (active); with TK-10 renal it was 34.4%; in the test with ACHN renal it was 44.9%; in the test on CAKI-1 renal, 34.7%; in the test with A498 renal, 105%. Moreover, the growth with CCRF-CEM leukemia was 43.7%; in the test on MOLT-4 leukemia, 38.7%.
`CCN1C(=O)N(CC)C2C1NN=c1s/c(=C\c3cc4ccccc4[nH]3)c(=O)n12` (stereo not given): the growth in the test with HCT-15 colon is 12%; in the test on HT29 colon, 5.58% (active); with SNB-75 CNS, 32.1%; in the test with SNB-19 CNS, 45.1%; with U251 CNS, 7.49% (active); with PC-3 prostate it was 13.2%. The growth in the test on SK-MEL-5 melanoma is -5.91% (active); with UACC-62 melanoma, 22.2%; in the test with LOX IMVI melanoma, 17.4%; with SK-MEL-28 melanoma, 52.2%; in the test on SK-MEL-2 melanoma it was 23.1%; with EKVX NSCLC it was 54.5%. The growth in the test with SN12C renal is 11.2%; with UO-31 renal, 18.7%; with TK-10 renal, 59.6%; with ACHN renal, 11.7%; in the test with CAKI-1 renal it was 7.63% (active); with A498 renal it was 2.17% (active). The growth is -8.2% (active) with CCRF-CEM leukemia and 11.1% in the test on MOLT-4 leukemia.
Turning to `O=C(O)C1CN(c2cccc(Cl)c2)N(c2cccc(Cl)c2)C1=O` (stereo not given), the growth in the test on HCT-15 colon was 91.8%; with HT29 colon, 96.2%; in the test with SNB-75 CNS it was 76.9%; in the test on SNB-19 CNS, 82.8%; in the test with U251 CNS, 102%; with PC-3 prostate it was 94.6%. Also, the growth was 98% in the test with SK-MEL-5 melanoma; 88.5% with UACC-62 melanoma; 88.7% in the test with LOX IMVI melanoma; 93.1% in the test on SK-MEL-28 melanoma; 94.7% in the test on SK-MEL-2 melanoma; 96.9% in the test on EKVX NSCLC. Also, the growth was 89% in the test with SN12C renal; 72.2% in the test on UO-31 renal; 105% in the test on TK-10 renal; 95.6% with ACHN renal; 92.8% with CAKI-1 renal; 110% in the test with A498 renal. Moreover, the growth is 107% in the test on CCRF-CEM leukemia and 88.8% in the test with MOLT-4 leukemia.
